# Assay results from ChEMBL document CHEMBL1157539, “Thousands of chemical starting points for antimalarial lead identification” (Nature, 2010).
# How the values were obtained:
# Format in all cases: functional
# [1] = system: Plasmodium falciparum; assay: GSK_TCMDC: Inhibition of Plasmodium falciparum 3D7 in whole red blood cells, using parasite LDH activity as an index of growth. Test compounds present at 2uM
# [2] = system: Plasmodium falciparum; assay: GSK_TCMDC: Inhibition of Plasmodium falciparum Dd2 in whole red blood cells, using parasite LDH activity as an index of growth. Test compounds present at 2uM
# [3] = system: HepG2; assay: GSK_TCMDC: Percent inhibition of human HepG2 cell line. Test compounds present at 10uM.
SMILES,Inhibition [1] [%],Inhibition [2] [%],Inhibition [3] [%]
Clc1ccc(CNC2CCN(CC3CCCCC3)CC2)cc1.O=C(O)C(F)(F)F,92,15,12
COc1ccc(C(=O)N[C@@H](CC(C)C)C(=O)NC2CC[C@@H](C)N(C(=O)Nc3ccc(Cl)cc3)CC2=O)cc1OCCN1CCOCC1 (stereo not given in full),96,91,5
CCC(C)NS(=O)(=O)c1ccc2nc(Nc3ccc(C)c(Cl)c3)n(C(C)C(C)C)c2c1 (stereo not given),98,98,22
C[C@@H](Nc1nc(NCc2ccccc2)c2sccc2n1)c1ccccc1,91,75,31
Cc1cc(N[C@@H](Cc2ccccc2)C(=O)NCCOc2ccccc2)nc(Nc2ccccc2)n1.O=C(O)C(F)(F)F,100,63,2
CCN(C(=O)NC)C1c2cc(C#N)ccc2OC(C)(C)C1O (stereo not given),96,2,3
O=C(c1ccc([N+](=O)[O-])o1)N1CCN(c2nc3c(Cl)cccc3s2)CC1,91,87,0
CCOc1cc(C(=O)N[C@@H](Cc2ccccc2)[C@H](O)CNCc2cc(OC)cc(OC)c2)cc(N2CCCC2=O)c1.Cl,94,63,0
CC(C)(C)c1ccc(CNCC(C)(C)c2nc(-c3ccnc(N)n3)c(-c3ccc(Cl)c(O)c3)[nH]2)cc1.Cl,100,54,28
COc1ccc2[nH]c3ccccc3c(=O)c2c1,87,75,0
